Our source for the outcome and AC50 values is PubChem BioAssay (EPA / NIEHS).

Inconclusive results are not listed. Active and inactive are the calls of the source. Rule for the calls: active = hit-call score of the fitted dose curve at least 0.9, where 1 is the maximum; inconclusive = response in the unintended direction; inactive = score below 0.9.

In the assay the target is Retinoic acid receptor RXR-alpha (Homo sapiens) (UniProt P19793). The experiment in a line: OT_NURR1_NURR1RXRa_1440: Odyssey Thera (OT) 24-hour HEK293T Protein Complementation Assay for Nurr1/retinoid X receptor (RXR) (AID 2283386). How it is done: OT_NURR1_NURR1RXRa_1440 is a cell-based assay that uses HEK293T, a human kidney cell line, with measurements taken at 24 hours after chemical dosing in a 384-well plate.OT_NURR1_NURR1RXRa_1440 is one of one assay component(s) measured or calculated from the OT_NURR1_NURR1RXRa_1440 assay. It is designed to make measurements of protein fragment complementation, a form of binding reporter, as detected with fluorescence intensity signals by Protein-fragment Complementation technology.Data from the assay component OT_NURR1_NURR1RXRa_1440 was analyzed into 1 assay endpoint. This assay endpoint, OT_NURR1_NURR1RXRa_1440, was analyzed in the positive analysis fitting direction relative to DMSO as the negative control and baseline of activity. Using a type of binding reporter, measures of receptor for gain-of-signal activity can be used to understand the binding at the pathway-level as they relate to the gene RXRA. Furthermore, this assay endpoint can be referred to as a primary readout, because the performed assay has only produced 1 assay endpoint. To generalize the intended target to other relatable targets, this assay endpoint is annotated to the nuclear receptor intended target family, where the subfamily is non-steroidal.
Chain of Retinoic acid receptor RXR-alpha (Homo sapiens) (P19793 whole entry, looked up, the tested form may be a part): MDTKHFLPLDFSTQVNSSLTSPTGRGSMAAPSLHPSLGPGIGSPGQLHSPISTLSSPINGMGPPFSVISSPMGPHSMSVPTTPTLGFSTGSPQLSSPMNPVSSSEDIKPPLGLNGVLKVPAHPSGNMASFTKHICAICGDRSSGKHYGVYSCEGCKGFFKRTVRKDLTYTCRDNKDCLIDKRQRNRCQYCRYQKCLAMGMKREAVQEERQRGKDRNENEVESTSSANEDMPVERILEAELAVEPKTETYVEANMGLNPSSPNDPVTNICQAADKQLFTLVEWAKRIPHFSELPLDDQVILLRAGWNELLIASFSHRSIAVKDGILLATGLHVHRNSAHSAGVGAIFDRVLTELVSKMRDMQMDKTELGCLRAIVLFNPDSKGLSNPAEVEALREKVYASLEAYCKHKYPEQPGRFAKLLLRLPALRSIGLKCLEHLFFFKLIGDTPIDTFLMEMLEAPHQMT
Protein-fragment complementation assay, or PCA, is a method for the identification and quantification of protein-protein interactions. In the PCA, the proteins of interest ("bait" and "prey") are each covalently linked to fragments of a third protein (e.g. DHFR, which acts as a "reporter"). Interaction between the bait and the prey proteins brings the fragments of the reporter protein in close proximity to allow them to form a functional reporter protein whose activity can be measured.
Turning to `CCC[Si](OC)(OC)OC`, the outcome was inactive.

In the case of `C=C1C[C@H]2[C@@H]3C=C(C)C4=CC(=O)CC[C@]4(C)[C@H]3CC[C@]2(C)[C@@]1(OC(C)=O)C(C)=O`, the AC50 was 49.5 µM (active).

As for `Cc1ccc([N+](=O)[O-])cc1N`, the outcome was inactive.

Turning to `CN(C)c1ccc2nc3ccc(=[N+](C)C)cc-3sc2c1`, the AC50 was 15.3 µM (active).

With `C[Si]1(C)O[Si](C)(C)O[Si](C)(C)O[Si](C)(C)O[Si](C)(C)O1`, the compound was called inactive.

In the case of `CCOC(=O)C1=NOC(c2ccccc2)(c2ccccc2)C1`, the compound was classed as inactive.

Take `C/C=C/C=C/CCCCCCCO`: the AC50 was 5.06 µM (active).

Consider `CCCCC(CC)COS(=O)(=O)O` (stereo not given), for which the result was inactive.

Turning to `c1ccc(Nc2cccc3ccccc23)cc1`, the AC50 is 82 µM (active).

For the compound `CCCCCCCCC(CO)CCCCCC` (stereo not given), the compound was classed as inactive.

As to `CC1=CC=C(C(C)C)CC1`, the compound was classed as inactive.

Take `O=C(O)c1ccc2c(c1)C(=O)OC2=O`: the result was inactive.

Turning to `O=C(Nc1ccccc1)c1cc(Cl)ccc1O`, the AC50 is 16.1 µM (active).

On to `CCc1cccc(C)c1N`, for which the compound was called inactive.

With `CCCCCCOc1ccc(N)cc1`, the compound was called inactive.

For the compound `NC(=O)Nc1ccccc1`, the compound was called inactive.

Consider `CC1=NN(c2ccc(S(=O)(=O)O)cc2)C(=O)C1N=Nc1ccccc1` (stereo not given), for which the call was inactive.

For `CCCC(CC)c1ccccc1` (stereo not given), the result was inactive.

Take `CC(=O)c1ccccc1O`: the compound was called inactive.

In the case of `N#Cc1ccc(C2CCCc3cncn32)cc1` (stereo not given), the result was inactive.

In the case of `CCC(C)(O)CCCC(C)C` (stereo not given), the compound was called inactive.

Consider `C1CNCCN1`, for which the result was inactive.

With `O=C(OCc1ccccc1)c1ccc(O)cc1`, the AC50 is 69.9 µM (active).

For the compound `O=S(=O)(O)c1ccc(N=Nc2c(O)ccc3ccccc23)cc1`, the call was inactive.

On to `CCCCC(C=O)CC` (stereo not given), for which the call was inactive.

Turning to `N#Cc1ccc(C(c2ccc(C#N)cc2)n2cncn2)cc1`, the result was inactive.

`CCCCCCCOC(=O)c1ccc(O)cc1`: the AC50 is 90.7 µM (active).

As for `CC(C)(C)N`, the call was inactive.

For `O=C(OCCc1ccccc1)c1ccccc1`, the outcome was inactive.

In the case of `CC1(C)[C@@H]2CC[C@@]1(C)C(=O)C2`, the call was inactive.

In the case of `CC(C)(C)C1CCC(=O)CC1`, the compound was called inactive.

With `O=C(O)/C=C/c1ccccc1`, the compound was called inactive.

In the case of `CC(=O)/C=C/C1C(C)=CCCC1(C)C` (stereo not given), the call was inactive.

As to `CCCCCCC=O`, the outcome was inactive.

As for `C=C[C@@]1(C)CC(=O)[C@]2(O)[C@@]3(C)[C@@H](O)CCC(C)(C)[C@@H]3[C@H](O)[C@H](OC(C)=O)[C@@]2(C)O1`, the concentration at half-maximal activity (AC50) is 0.396 µM (active).

Consider `O=C(O)CCC(=O)O`, for which the compound was classed as inactive.

Take `CCCCCCCCCCCCCCCCCCOS(=O)(=O)O`: the compound was classed as inactive.

For `CC(CCC(=O)O)(c1ccc(O)cc1)c1ccc(O)cc1`, the result was inactive.

Take `O=C(O)CC(C(=O)O)S(=O)(=O)O` (stereo not given): the call was inactive.

Take `CCCCC(CC)COC(=O)/C=C/c1ccc(OC)cc1` (stereo not given): the call was inactive.

As usually defined, the AC50 is the midpoint of the concentration-response curve, whichever way the signal moves.
